Results filed as inconclusive are left out. Unmarked numbers belong to inactive results. Calls of active or inactive are those of the source. Calls follow the shape of the dose curve; as a rule, active = well fitted activation curve with a large enough effect; inconclusive = small, poorly fitted or top-dose-only effect; inactive = no such curve, though single readings can be large or run the other way.
assay: qHTS Assay for Agonists of the Relaxin Receptor RXFP1: V1B Hit Validation; conditions: HEK293 V1B cells, cAMP TR-FRET, 30 min; series mostly up to 115 µM; activation: at the top concentration;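 also: counter-screen in HEK293 cells expressing V1B rather than RXFP1 for selectivity; nearly all actives have a fitted effect of over 65% in size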;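 as to activation: cAMP accumulation with PDE4 inhibitor Ro 20-1724 present during compound exposure; 0% = buffer alone basal and 100% = 29 nM porcine relaxin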
Method in brief: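 HEK293 cells expressing V1B, 2000/well, treated 30 min at 37C with compound plus PDE4 inhibitor Ro 20174; cAMP by HTRF TR-FRET (665/615 nm). Normalized to buffer and 29 nM porcine relaxin; EC50 from Hill fit.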
Potency is read from the fitted curve at half-maximal effect.

| SMILES | Potency | activation |
| --- | --- | --- |
| Cc1cc(Br)c2nc3c(c(C(=O)O)c2c1)CCCCC3 | 1.54 µM (active) | – |
| COc1cc(-c2nnc(SCC(=O)N(C)C3CCS(=O)(=O)C3)o2)cc(OC)c1OC (stereo not drawn) | – | 6.32% [at 44.9 µM] |
| O=C(Nc1ccccc1C(=O)Nc1ccccc1)c1ccco1 | – | 1.83% [at 127 µM] |
| CC(=O)Nc1ccc(S(=O)(=O)NCc2cc(=O)n(C)c(=O)n2C)cc1 | 30.9 µM (active) | – |
| Nc1cc2ccncc2c2ccccc12 | – | 4.06% |
| CCN(CC)C(=O)c1cc(Cl)ccc1NC(=O)c1ccco1 | – | 2.42% [at 127 µM] |
| CC1CCCN(C(=O)COC(=O)CNC(=O)c2sc3ccccc3c2Cl)C1 (stereo not drawn) | 8.68 µM (active) | – |
| CCN(CC)c1ccc(S(=O)(=O)N2CCOCC2)cc1NC(=O)CSc1nncn1C | 12.3 µM (active) | – |
| COc1ccc(Nc2ncc(C#N)c(N)n2)c(OC)c1 | – | -2.08% |
| COc1ccc(CN2C(=O)c3cccnc3C2=O)cc1S(=O)(=O)NC1CCCCC1 | 34.6 µM (active) | – |
| O=C(O)c1ccc(N2C(=O)c3cccc4c(C(=O)O)ccc(c34)C2=O)cc1 | 47.3 µM (active) | – |
| Cc1cc(C)c(C(=O)CSc2n[nH]c(=O)n2C2CC2)cc1C | – | -2.45% |
| CCOC(=O)c1sc(NC(=O)CCc2ccc(OC)cc2)nc1C | 15.4 µM (active) | – |
| CN(C)S(=O)(=O)c1ccc(C(=O)OCC(=O)Nc2cccnc2Cl)cc1 | 19.4 µM (active) | – |
| Nc1ncnc2c1ncn2C1OC(CO)C(O)C1O (stereo not drawn) | 9.77 µM (active) | – |
| COC(=O)c1c(N2C(=O)CC(Sc3ncccc3C(=O)O)C2=O)sc(C)c1C (stereo not drawn) | – | -11.8% |
| O=C(OCc1nc2ccsc2c(=O)[nH]1)c1cccc(S(=O)(=O)N2CCOCC2)c1 | 34.6 µM (active) | – |
| COC(=O)Cn1cnc2c(C#N)c3n(c2c1=O)CCCCC3 | 13.8 µM (active) | – |
| O=[N+]([O-])c1cc2c(c(CSc3nnc4ccccn34)c1)OCOC2 | 12.3 µM (active) | – |

| SMILES | Potency | activation |
| --- | --- | --- |
| CN(CC(=O)Nc1ccccc1Cl)C(=O)COC(=O)Cc1c(F)cccc1Cl | – | 3.14% [at 44.9 µM] |
| CC(C)Oc1ccc(S(=O)(=O)N2CCOCC2)cc1NC(=O)c1cc([N+](=O)[O-])ccc1N1CCOCC1 | 37.5 µM (active) | – |
| CCC(Sc1ccc2nnc(-c3cccnc3)n2n1)C(=O)OC (stereo not drawn) | 19.4 µM (active) | – |
| O=C(Nc1ccccc1C(=O)NCCc1ccccc1)c1ccco1 | – | 3.59% [at 127 µM] |
| O=C(O)c1ccc(N2C(=O)c3cccc4cccc(c34)C2=O)cc1 | 74.9 µM (active) | – |
| COc1ccccc1NC(=O)CCCc1nnc2n(C)c(=O)c3sccc3n12 | 13.8 µM (active) | – |
| Cc1nc2scc(C)n2c(=O)c1S(=O)(=O)N1CCN(c2ccccn2)CC1 | 30.9 µM (active) | – |
| O=c1c2ccccc2cnn1Cc1n[nH]c(=S)n1-c1ccc(F)c(Cl)c1 | 21.9 µM (active) | – |
| Cc1ccccc1NC(=O)c1ccccc1NC(=O)c1ccco1 | – | 9.6% [at 127 µM] |
| CCN(CC)S(=O)(=O)c1ccc(N2CCOCC2)c(NC(=O)c2cc([N+](=O)[O-])ccc2Cl)c1 | – | 9.17% |
| COc1ccc(CC(=O)N/N=C/c2cccnc2)cc1OC | – | -5.08% |
| O=C(Nc1ccccc1C(=O)NCCN1CCOCC1)c1ccco1 | – | 3.24% [at 127 µM] |
| Cc1ccccc1OCC(=O)Nc1sc(C(=O)Nc2cccc(C)c2C)c(C)c1C#N | 6.15 µM (active) | – |
| CCN(CC)CCCCCC(=O)Nc1ccccc1C(=O)Nc1ccccc1 | – | -2.76% [at 127 µM] |
| c1ccc(-c2nnc(-c3ccccn3)c(-c3ccccn3)n2)nc1 | – | -1.59% |
| Cc1ccc(C(=O)Nc2cccc(C(F)(F)F)c2)cc1NC(=O)c1cnnc2ccccc12 | – | 4.89% |
| CCCC(=O)Nc1ncnc2c1ncn2[C@@H]1O[C@@H]2OP(=O)(O)OC[C@H]2[C@H]1OC(=O)CCC | 0.868 µM (active) | – |
| CN(C)c1ccc(NC(=O)C2C3C=CC(C3)C2C(=O)O)cc1 (stereo not drawn) | – | -1.47% |
| O=S(=O)(Nc1ccccc1C(F)(F)F)c1ccc(-c2ccccn2)s1 | 21.9 µM (active) | – |
